In the library only some 18% were active in any assay of this set; here they are far more common.
DT40 TDP1 no CPT – qHTS for Inhibitors of human tyrosyl-DNA phosphodiesterase 1 (TDP1): qHTS in cells in absence of CPT. DT40 Tdp1-/- hTDP1 cells, no CPT, ATP luminescence, 48 h. Potency, µM (titrated, usually from 46.2 µM), for the others: at the top dose activity change, negative = growth inhibition, usual class: inhibitors. 420,000 tested, 15% active; note: potency is the fitted concentration of half-maximal effect; % is set by controls: 0 for no effect and ±100 for the full control effect; nearly all actives have a fitted effect of over 55% in size
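Growth of hTDP1-complemented DT40 Tdp1-knockout cells is measured by ATP luminescence after at least 48 hr compound exposure at 37 °C, with DMSO substituting for the 20 nM CPT used in the parallel screen.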
IL1B secr inh – inflammasome signaling inhibition, IL-1 beta readout. activity change, % at 57.5 µM. THP-1 LPS/ATP IL-1B secretion, AlphaLISA, 16 h; active compounds read low. 360,000 tested, 4.7% active. AID 743279; in the data active = activity change below about -50%; inconclusive = mostly about -30% to -49%; note: % is set by controls: 0 for no effect and ±100 for the full control effect
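THP-1 cells pretreated 1 hr with compounds (up to 57.5 uM final), then stimulated with LPS (250 ng/mL final) plus ATP (1.25 mM final); secreted IL-1B measured by AlphaLISA after 16 hr, decreased signal indicating inhibition.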
TGFb SMAD3 inh – inhibitors of TGF-b signaling; HepG2 CAGA-GFP TGF-b/SMAD3 reporter, GFP fluorescence, 18 h; TGF-beta stimulated, 500 pg/mL final; Potency, µM (titrated, usually from 46.1 µM), for inactives: at the top dose activity, negative = inhibition, usual class: inhibitors; 410,000 tested, 1.2% active; note: potency is the fitted concentration of half-maximal effect; % is set by controls: 0 for no effect and ±100 for the full control effect; nearly all actives have a fitted effect of over 65% in size
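TGF-beta reporter screen: HEPG2 CAGA-GFP, 1% FBS, 500 pg/mL TGF-beta final, 18 h; per-cell GFP summed per well; curves fitted and categorized by class.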
HepG2 viability – counter-screen for TGF-b inhibitors: cytotoxicity in HepG2 cells. HepG2 CAGA-GFP viability, ATP luminescence, 18 h. Potency, µM (doses to about 46.1 µM), without a hit: at the highest dose activity change, negative = cytotoxicity, usual class: cytotoxic. 410,000 tested, 0.76% active; note: potency is the fitted concentration of half-maximal effect
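HepG2 CAGA-GFP cells (1000/well, DMEM with 1% FBS) received compound, then TGF-beta at 500 pg/mL final, and were incubated 18 hours at 37 degrees C. Viability was read by CellTiter-Glo luminescence. Media-only wells were set as complete cell-killing and DMSO as no toxicity.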
TDP1 inh – inhibitors of human tyrosyl-DNA phosphodiesterase TDP1. 350,000 tested, 0.28% active. AID 485290. Potency, µM (series often up to 130 µM), inactives show at the highest dose activity change, negative = inhibition, most hits filed as inhibitors. Q9NUW8. recombinant TDP1, AlphaScreen DNA substrate cleavage; note: potency is the fitted concentration of half-maximal effect; % is set by controls: 0 for no effect and ±100 for the full control effect; nearly all actives have a fitted effect of over 40% in size
Target sequence (Q9NUW8 whole entry, looked up): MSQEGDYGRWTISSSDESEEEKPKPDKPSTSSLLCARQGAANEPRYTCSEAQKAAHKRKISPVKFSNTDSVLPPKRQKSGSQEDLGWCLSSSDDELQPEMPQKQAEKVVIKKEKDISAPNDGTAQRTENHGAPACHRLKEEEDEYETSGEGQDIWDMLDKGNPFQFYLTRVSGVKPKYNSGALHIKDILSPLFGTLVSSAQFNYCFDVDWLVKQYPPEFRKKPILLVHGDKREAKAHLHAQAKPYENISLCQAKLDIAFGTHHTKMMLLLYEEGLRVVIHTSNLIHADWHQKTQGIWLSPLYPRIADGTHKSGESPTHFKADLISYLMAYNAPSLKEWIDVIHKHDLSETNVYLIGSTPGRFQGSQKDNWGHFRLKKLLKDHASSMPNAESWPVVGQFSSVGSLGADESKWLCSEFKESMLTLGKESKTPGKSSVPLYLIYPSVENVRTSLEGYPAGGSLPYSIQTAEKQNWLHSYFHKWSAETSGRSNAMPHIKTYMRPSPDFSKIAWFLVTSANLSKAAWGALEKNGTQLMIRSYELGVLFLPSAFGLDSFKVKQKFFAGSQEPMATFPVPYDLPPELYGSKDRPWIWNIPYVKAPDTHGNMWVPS
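Here, a 5' biotin and 3' phosphotyrosine-FITC DNA oligonucleotide reports Tdp1 activity: intact substrate bridges AlphaScreen beads, while cleavage leaves a 3' phosphate and drops signal. All incubations at room temperature.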
DT40 TDP1 CPT – growth inhibition of DT40 Tdp1-/-;hTDP1 cells with camptothecin (screen for TDP1 inhibitors). 420,000 tested, 12% active. AID 686979. Potency, µM (series often up to 46.2 µM), for inactives: at the top dose activity change, negative = growth inhibition, most hits filed as inhibitors. chicken DT40 Tdp1-/-;hTDP1 cells + 20 nM CPT, ATP luminescence, 48 h; note: potency is the fitted concentration of half-maximal effect; % is set by controls: 0 for no effect and ±100 for the full control effect; nearly all actives have a fitted effect of over 55% in size
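Chicken DT40 Tdp1-/- cells complemented with human TDP1, 400 cells/well, exposed to compounds plus 20 nM camptothecin for at least 48 h at 37 C; viability read as ATP content by CellTiter-Glo luminescence.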
* hit, by the source's call; u = inconclusive; x = no result given; [ ] = dose if it differs, or a comment. Unless noted, calls come from the whole dose curve; as a rule, active = well fitted curve in the direction sought with a large enough effect; inconclusive = small, poorly fitted or top-dose-only effect, or another doubt; inactive = no such curve, though single readings can be large; an effect the other way counts as inactive or inconclusive.

SMILES	DT40 TDP1 no CPT	IL1B secr inh	TGFb SMAD3 inh	HepG2 viability	TDP1 inh	DT40 TDP1 CPT
CCOC(=O)c1cc(-c2ccccc2)nc2c1c(C)nn2-c1ccccn1	u	u	u	-37.4%	2.3%	u
Cn1c(C(=O)NCc2ccccn2)cc2c(=O)n(C)c3ccccc3c21	u	-27.6	-0.3%	-26.9%	6.9%	0.581µM*
CCOC(=O)[C@@H]1[C@H]2COc3cc(OC)ccc3[C@H]2N2C(=O)N(c3ccc(C(F)(F)F)cc3)C(=O)[C@]12C	20.6µM*	-17.4	u	-51.6%	0.8%	14.6µM*
CCc1ccccc1-n1cnc2cc(C(=O)NC3CCCCCC3)ccc21	23.1µM*	x	u	-41.7%	10.4%	u
CCOC(=O)c1c(NC(=O)CSc2c[nH]c3ccccc23)sc2c1CCC2	13µM*	-21.7	u	-50.5%	7.9%	u
Cc1ccccc1C(=O)N1CCC(C(=O)Nc2ccc(C(C)C)cc2)CC1	5.17µM*	42.1	-14.1%	-25.8%	2.6%	7.31µM*
CC(NC(=O)c1cccnc1)c1nnc2n1CCN(Cc1ccc(-c3ccccc3)cc1)CC2 (configuration not stated)	-17.5%	x	x	x	x	18.7%[9.04 µM]
COc1ccc(CNc2nc3ccccc3n2CCN2CCCCC2)cc1	20.6µM*	u	-22.0%	-27.0%	2.6%	18.4µM*
CC(=O)Oc1ccc(C)cc1	-0.2%	x	x	x	-2.1%	9.6%
COc1cc([N+](=O)[O-])ccc1NC(=O)Nc1ccc2c(c1)OCCO2	u	x	1.2%	5.4%	4.9%	u
CC[C@H](C)[C@H](N)C1=N[C@H](C(=O)N[C@@H](CC(C)C)C(=O)N[C@@H](CCC(=O)O)C(=O)N[C@@H](C(=O)N[C@H]2CCCCNC(=O)[C@@H](CC(N)=O)NC(=O)[C@@H](CC(=O)O)NC(=O)[C@@H](Cc3cnc[nH]3)NC(=O)[C@@H](Cc3ccccc3)NC(=O)[C@@H]([C@@H](C)CC)NC(=O)[C@@H](CCCN)NC2=O)[C@@H](C)CC)CS1	x	x	x	x	9.2%[21 µM]	x
Cc1cccc2sc(NS(=O)(=O)c3ccccc3)nc12	u	6.3	-13.2%	0.4%	3.4%	u
COc1ccc(OC2C=CC(C#Cc3ccc(Br)cc3)OC2CO)c(C(C)(C)C)c1 (configuration not stated)	x	x	x	x	11.1%[21 µM]	x
O=C(Nc1nc2ccccc2[nH]1)c1ccc(F)cc1	u	-14.9	-14.5%	-36.2%	11.2%	-28.9%
CC(CCN1CCN(c2ccc(F)cc2)CC1)c1ccccc1 (configuration not stated)	u	-12.5	0.0%	-26.1%	x	-4.4%
COc1ccc(N2CCN(Cc3nc4c(c(=O)n(C)c(=O)n4C)n3C(C)C)CC2)cc1	0.651µM*	x	-15.4%	-7.5%	0.0%	1.03µM*
O=C(N/N=C/c1cc(Br)cs1)c1c[nH]c2ccccc12	u	0.0	-16.8%	-35.3%	0.0%	u
Clc1ccc(CNCCC2=CCCCC2)cc1	-21.4%	-75.7*	7.8%	-30.5%	0.0%	-17.9%
Cc1cc(C(=O)N/N=C/C(Cl)=C/c2ccccc2)c(C)o1	20.6µM*	6.5	5.2%	-18.6%	3.7%	29.1µM*
Cc1ccc(OCC(=O)N(Cc2ccc(Cl)cc2)Cc2ccco2)cc1C	20.6µM*	x	x	-35.7%	4.9%	u
Cc1ccc(-c2ccc(=O)n(CC(=O)N3CCN(c4cccc(C)c4)C(C)C3)n2)cc1 (configuration not stated)	-21.7%	-60.9*	u	-33.2%	8.2%	u
COc1cccc(N=c2oc3ccccc3cc2-c2nc3ccccc3[nH]2)c1	23.1µM*	-4.1	9.4%	-37.2%	4.4%	23.1µM*
COc1ccc2c(c1)CCC(C)N2C(=O)C(=O)c1c[nH]c2ccccc12 (configuration not stated)	u	82.7	-30.2%	-23.6%	5.2%	20.6µM*
C[C@H]1CN([C@@H](C)CO)C(=O)c2cc(C#CC3(O)CCCC3)cnc2O[C@H]1CN(C)C(=O)C1CC1	-27.4%	-5.6	-15.8%	-31.8%	x	9.6%
Cc1ccc(C2CC(c3ccc(Cl)cc3)=NNC2=O)cc1 (configuration not stated)	u	-13.2	1.4%	6.5%	-2.3%	-12.3%
SMILES	DT40 TDP1 no CPT	IL1B secr inh	TGFb SMAD3 inh	HepG2 viability	TDP1 inh	DT40 TDP1 CPT
O=C(OCC(=O)N1CCCCC1)c1cc(S(=O)(=O)N2CCOCC2)c(Cl)cc1Cl	0.3%	-59.4*	-0.5%	-3.0%	1.3%	4.0%
Cc1ccc(NS(=O)(=O)c2cc3c(cc2F)NC(=O)CC3)cc1C	x	x	x	x	0.4%	x
COc1ccc(C(C(=O)NC2CCCC2)N(C(=O)c2ccco2)c2cc3c(cc2C(C)=O)OCO3)cc1OC (configuration not stated)	-15.1%	5.2	-5.2%	-10.6%	2.3%	-1.9%
C=CC[C@@H](CC(=O)N[C@@H](CO)Cc1ccccc1)C(=O)N[C@H](COC(=O)[C@@H](CC=C)Cc1ccc(F)cc1)C(C)(C)C	-79.5%	-8.4	u	-10.8%	2.4%	16.4µM*
Cc1cnc(CNc2nc(-c3ccccc3C)nc3ccccc23)cn1	-4.0%	x	x	x	x	-17.1%
CCC(C)NC(=O)c1c(C)oc2nc(C)nc(N3CCOCC3)c12 (configuration not stated)	0.7%	x	-9.5%	-1.7%	4.2%	-3.6%
Cc1oc(-c2ccc(Cl)cc2)nc1CN1CCCC(C(=O)N2CCOCC2)C1 (configuration not stated)	u	14.8	-19.4%	-10.3%	6.6%	u
Cc1cccc(-c2onc3ccc(C(=O)/C=C/N(C)C)cc23)c1	18.4µM*	-7.9	-11.5%	-34.2%	x	u
COc1cccc(NC(=O)c2sc3nc(N4CCOCC4)c4c(c3c2N)CC(C)(C)OC4)c1	6.51µM*	x	24.3%	-4.0%	1.1%	5.8µM*
Cc1ccc(C)c(NC(=O)N2CCc3cc(S(=O)(=O)N4CCC(C)CC4)ccc32)c1	u	x	x	2.8%	0.0%	u
COc1ccccc1CNC(=O)CCSCc1cccc(Cl)c1	-12.1%	-71.6*	0.2%	7.6%	-1.4%	2.7%
Fc1ccc(N2CCN(Cc3nnc(-c4ccccc4)o3)CC2)cc1	-13.9%	9.8	-3.7%	1.6%	1.1%	-35.1%
CCOC(=O)c1c2n(c3c(NCc4ccccc4)ncnc13)CCCC2	20.6µM*	-26.3	-12.4%	-38.5%	4.2%	u
COc1cccc(-c2noc(-c3ccoc3C)n2)c1	-13.9%	34.8	12.7%	-2.9%	-2.7%	7.4%

Screening data from PubChem BioAssay.
